Results on 25 molecules are retold here after PubChem BioAssay (NCATS).

Several values for one entry are separate records, joined by “and”; a condition that tells them apart may be missing. Equal entries are not always repeated. Results filed as inconclusive are left out. Values without a mark were called inactive. Activity calls are given as the source filed them. Calls come from the whole dose curve; as a rule, active = well fitted cell-killing curve with a large enough effect; inconclusive = small, poorly fitted or top-dose-only effect, or effect the other way; inactive = no such curve, though single readings can be large or run the other way.

Test [1] in a line: Viability qHTS for spleen associated tyrosine kinase inhibitor (SYKi) naive MV4-11 cells (AID 1963823). Note: nearly all actives have a fitted effect of over 40% in size. In a few lines: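 Seeding of 500 SYKi-naive MV4-11 cells per well onto pre-dispensed compounds preceded a 72 hr incubation at 37 C. Luminescent CellTiter-Glo signal, read after 10 min at room temperature, reflected viable cells.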
In general terms: qHTS replaces the single test concentration by a dilution series.

Test [2] is described as follows: Viability qHTS for spleen associated tyrosine kinase inhibitor (SYKi) drug resistant MV4-11 cells (AID 1963824). Note: nearly all actives have a fitted effect of over 35% in size. In a few lines: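 SYK-inhibitor-resistant MV4-11 AML cells were seeded at 500 per well onto compound and cultured 72 hours (37 °C, 5% CO2). CellTiter-Glo was then added, and after 10 min at room temperature, luminescence gave viability.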
Potency is the fitted concentration of half-maximal effect.

In the case of `CO[C@H]1O[C@@H]2O[C@]3(C)CC[C@H]4[C@H](C)CC[C@@H]([C@H]1C)[C@@]24OO3`, the Potency in test [1] was 1.84 µM (active); in test [2], 2.91 µM (active).
Take `Cc1cc(N2CCCCC2)nc2ccccc12`: the Potency entry in test [1] and in test [2] was “inactive” in each case.
`Nc1ncnc2c1nc(Cl)n2C1O[C@H](CO)[C@@H](O)[C@H]1O` (stereo not given in full): the Potency in test [1] is 0.366 µM (active); in test [2], 0.146 µM (active).
Take `C[C@@H]1O[C@@H](OC[C@H]2O[C@@H](OCc3ccccc3)[C@H](O)[C@@H](O)[C@@H]2O)[C@H](O)[C@H](O)[C@H]1O`: the Potency result in test [1] and in test [2] was “inactive” each time.
With `CC(C)=CC1C[C@](C)(O)[C@@H]2[C@H]3CCC4[C@@]5(C)CC[C@H](O[C@@H]6OC[C@H](O)[C@H](O[C@@H]7O[C@H](CO[C@@H]8O[C@H](CO)[C@@H](O)[C@H](O)[C@H]8O)[C@@H](O)[C@H](O)[C@H]7O)[C@H]6O[C@@H]6O[C@@H](C)[C@H](O)[C@@H](O)[C@H]6O)C(C)(C)[C@@H]5CC[C@@]4(C)[C@@]34CO[C@@]2(C4)O1` (stereo not given in full), the viability (% of control) in test [1] is 74.2% [at 9.25 µM]. For the same molecule, the viability, % of control in test [2] is 96.9% [at 9.25 µM].
As to `COC(=O)[C@]1(C)CCC[C@@]2(C)[C@@H]3CC[C@@H]4C[C@@]3(CC[C@@H]21)C[C@H]4C(=O)O`, the Potency entry in test [1] and in test [2] was “inactive” throughout.
Regarding `CC(=O)O[C@@H]1[C@@H](OC(=O)/C=C/c2ccccc2)[C@@H](OC(C)=O)[C@H](O[C@H]2[C@@H]3C=CO[C@@H](O[C@@H]4O[C@H](CO)[C@@H](O)[C@H](O)[C@H]4O)[C@@H]3[C@@]3(CO)O[C@@H]23)O[C@H]1C`, the Potency entry in test [1] and in test [2] was “inactive” in each case.
As for `CC(C)C(C(=O)N1CCCC1C(=O)O)N(C)C(=O)C(O)Cc1ccccc1` (stereo not given), the Potency entry in test [1] and in test [2] was “inactive” each time.
With `C[C@@H]1O[C@@H](O[C@H]2[C@H](O[C@H]3[C@H](O[C@H]4CC[C@@]5(C)C(CC[C@]6(C)C5CC=C5[C@@H]7CC(C)(C)CC(=O)[C@]7(C)CC[C@]56C)[C@@]4(C)CO)O[C@H](C(=O)O)[C@@H](O)[C@@H]3O)O[C@H](CO)[C@H](O)[C@@H]2O)[C@H](O)[C@H](O)[C@H]1O` (stereo not given in full), the viability (% of control) in test [1] was 81.7% [at 9.25 µM]. The viability, % of control in test [2] was 68.7% [at 9.25 µM].
As for `CC1=C2CC(O)(C(C)(C)O)C(O[C@@H]3O[C@H](CO)[C@@H](O)[C@H](O)[C@H]3O)CC(C)C2CC1=O` (stereo not given in full), the Potency result in test [1] and in test [2] was “inactive” each time.
Turning to `CC1(C)CC[C@]2(C(=O)O[C@@H]3O[C@H](CO)[C@@H](O)[C@H](O)[C@H]3O)CC[C@]3(C)C(=CCC4[C@@]5(C)CC[C@H](O[C@@H]6O[C@H](C(=O)O)[C@@H](O)[C@H](O[C@@H]7O[C@H](CO)[C@H](O)[C@H](O)[C@H]7O)[C@H]6O)C(C)(C)C5CC[C@]43C)C2C1` (stereo not given in full), the viability (% of control) in test [1] was 81.1% [at 9.25 µM]. Further, the viability, % of control in test [2] was 106% [at 9.25 µM].
As for `C=C1C(=O)O[C@@H]2[C@H]1CC[C@H](C)C(CCC(=O)O)C2(C)O` (stereo not given in full), the results for the Potency in test [1] and in test [2] were 5.8 µM (active) and 2.31 µM (active), respectively.
Regarding `C=C(C(=O)O[C@H]1C/C(C)=C/CC/C(CO)=C/[C@H]2OC(=O)C(=C)[C@H]12)C(O)CO` (stereo not given in full), the Potency is 2.02 µM (active) in test [1] and 0.904 µM (active) in test [2].
In the case of `CC1(C)SC2C(NC(=O)[C@H](NC(=O)N3CCNC3=O)c3ccccc3)C(=O)N2C1C(=O)O` (stereo not given in full), the Potency entry in test [1] and in test [2] was “inactive” in each case.
Turning to `CC1(C)CC[C@]2(C(=O)O)CC[C@]3(C)C(=CCC4[C@@]5(C)C[C@@H](O)[C@H](O)[C@@](C)(CO)C5CC[C@]43C)C2C1` (stereo not given in full), the Potency entry in test [1] was “inactive”. For the same molecule, the Potency in test [2] was 7.96 µM (active).
As for `COc1cc(SC)ccc1C(=O)N1CCC(Cc2ccccc2)CC1`, the Potency in test [1] was 23.1 µM (active); in test [2], 16.6 µM (active) and 20.6 µM (active).
As for `CC(O)/C=C/C1C(C)C(O[C@@H]2O[C@H](CO)[C@@H](O)[C@H](O)[C@H]2O)C(O)CC1(C)C` (stereo not given in full), the Potency entry in test [1] and in test [2] was “inactive” throughout.
`C[C@@H]1O[C@@H](O[C@H]2[C@@H]3C=CO[C@@H](O[C@@H]4O[C@H](CO)[C@@H](O)[C@H](O)[C@H]4O)[C@@H]3[C@@]3(CO)O[C@@H]23)[C@H](O)[C@H](OC(=O)/C=C/c2ccc(O)c(O)c2)[C@H]1O`: the Potency entry in test [1] and in test [2] was “inactive” throughout.
For the molecule `O=Nc1c2[nH]c3ccccc3nc-2c2ccccc12`, the figures for the Potency in test [1] and in test [2] were 5.8 µM (active) and 10.3 µM (active), respectively.
For `O=C(O)c1ccnc2cc(-c3nc4ccccc4n3CCN3CCCCC3)sc12`, the Potency result in test [1] and in test [2] was “inactive” throughout.
For `COC(=O)c1ccc(OC)cc1O[C@@H]1O[C@H](CO[C@@H]2OC[C@@H](O)[C@H](O)[C@H]2O)[C@@H](O)[C@H](O)[C@H]1O`, the Potency entry in test [1] and in test [2] was “inactive” throughout.
Regarding `Cc1ccc(C(C)C)c(O[C@@H]2O[C@H](CO)[C@@H](O)[C@H](O)[C@H]2O)c1`, the Potency entry in test [1] and in test [2] was “inactive” each time.
`CC(C)CCC1(O)C(=O)C(C)(C)C(O[C@@H]2O[C@H](CO)[C@@H](O)[C@H](O)[C@H]2O)C(C)(C)C1O` (stereo not given in full): the Potency entry in test [1] and in test [2] was “inactive” throughout.
Take `Clc1ccc(Nc2nc3ccccc3c3nc(C4CCCCC4)[nH]c23)cc1Cl`: the figures for the Potency in test [1] and in test [2] were 18.4 µM (active) and 8.2 µM (active), respectively.
On the same counts, the results for `O=C(O[C@H]1[C@@H]2C=CO[C@@H](O[C@@H]3O[C@H](CO)[C@@H](O)[C@H](O)[C@H]3O)[C@@H]2[C@@]2(CO)O[C@@H]12)c1ccccc1` are “inactive” and “inactive”.
